# From PubChem BioAssay AID1508600 (Functional Genomics Laboratory (NCATS/FGL), 2020)
# Among all 53,000 sequences or so, about 3,700 (7%) were called active. This is one part of a sample in which actives are shown more often than they occur. A number with no mark means an inactive call.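 Rule for the calls: active = gene knockdowns whose robust z-score for IL-1 alpha signal is at least 2 or at most -2, so actives lie on both sides; inactive = the rest.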
# Test: Components of the Cytosolic LPS Sensing Pathway: Gene Identification via Genome-wide siRNA Screen;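 note: robust z of the log signal after scaling to non-targeting control siRNA wells of the plate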
# Conditions: RAW264.7 macrophages, IL-1a HTRF, actives lie on both sides, screened at 100 nM (by protocol), cells primed 5 h with Pam3CSK4 first
# In short: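 RAW264.7; siRNA 100 nM final, RNAiMAX, 48h 37 degrees C; Pam3CSK4 5 h; LipidA + TransIT-TKO 24 h; IL-1a HTRF; CellTiter-Glo viability; robust z vs negative-control median.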
row,Sequence,z-score
1,GCUUCCUACAAUUAAUUCATT against Thap12,0.614
2,CCCAGUACAGCCUUGUGGUTT against Med25,-2.02 (active)
3,GGGAAUGGGUCUUGUAAACTT against Ppat,-1.4
4,GCGAUGAUGAAAGCUCAGUTT against Atad1,-2.36 (active)
5,CCUCACCAAACCUUGUUGATT against Cd300lg,-1.57
6,CCCGAUUAUCUAGUGAUACTT against Sbk1,0.311
7,CCAAGCGAAUGUCAAAAUATT against Fam163a,0.66
8,CCAGGACUUACUCAGUAAUTT against Setd6,-0.72
9,CGAGACAGUUUCCAUAGCGTT against Spen,-0.271
10,CCUGAAUUAUGUGUAACUUTT against Ywhab,-0.819
11,GAGACACUUGUGCUGUAGGTT against F730035P03Rik,0.108
12,GCAGAUGCGCUUGGAACUUTT against Pde4b,0.0658
13,GGCCAACAUCUGCUAUGUCTT against Hao2,-2.58 (active)
14,CAGAAUUCAGAUAAUCUUGTT against Defb22,1.06
15,GGUCUACUGGCGUAAUUACTT against Vsig4,-0.365
16,GGAAACCGUUUUUUUUUUCTT against Appbp2,2.16 (active)
17,GGACCUGAACAAUAAGGUUTT against Tagap,-1.78
18,GGAGGAAAGAAAAGAUCCATT against Tie1,-0.102
19,GGAGAUCUAUUGGAUCCAUTT against Trim12a,0.337
20,CCACAUCUUUGACGAGUACTT against Rgs16,-0.145
21,GGCAUCAAGCAAUUCACUCTT against Zfp455,1.14
22,GGCAUCAAGCACAAGAAAATT against Sys1,-1.16
23,GCACGGUCAAGUUUUGAUUTT against Prkaa2,-0.792
24,GCACAACGGUUCGUUGUUATT against 4933427E11Rik,-1.17
25,GCAUCAUCACCACCAUCACTT against Pou3f3,-0.598
26,CCUAACCAAGAUCCAAUCUTT against 6330549D23Rik,-2.85 (active)
27,GGAGGAAAGAAGUCCUACATT against Rnase2b,-0.835

row,Sequence,z-score
1,GCUUGAGUAGUGCAGAAACTT against Jmjd1c,-1.15
2,GGAAGCAAUGAUCAAUUAUTT against Ppp2r3c,0.752
3,GGAAGACUUGUUCAACUGGTT against Grwd1,-0.88
4,GAAGAUGCCACGCUAAAAATT against Adam34,2.73 (active)
5,GGAUUAGCUCUACAGAAGGTT against Olfr1031,1.67
6,GGAGGGAAUAGAGAAUCGGTT against A930024E05Rik,3.7 (active)
7,CCGAGGUUGUGAAACGAUGTT against Trp63,-1.47
8,GCUGUUUUAUCUCCAAUGGTT against Araf,1.73
9,GCUGUCCAAGUACGAGACATT against Atoh7,0.0721
10,GCAAAUGUAUUAUGUCCUUTT against Gm5478,0.0907
11,CCCGAACCUGUUGUCUGAATT against Ttc8,-0.422
12,GCAGGACAAGGACAACACUTT against Dyrk2,-2.1 (active)
13,CCAAAAAAGUUAGUUGUGGTT against Phf6,1.23
14,GGCUAACCACAUUUGCUUCTT against Zic4,0.759
15,GCAAGUGAGUUAGCAGUCATT against Atp2c1,-2.23 (active)
16,GGUCUGUAUCCCACUUUUCTT against Dalrd3,-2.15 (active)
17,GGCAAGCACAAUGAUCAUUTT against Trappc11,-2.36 (active)
18,GGGUUUCUUCGUGUCUAUUTT against Pth2r,1.56
19,CCUUACCAAUGUUCAUUUATT against Skint7,-0.32
20,GCCAACUAGAAAACAACUGTT against Pdzd11,1.6
21,GGUUCGAGUUUCAUACUAUTT against Padi4,2.56 (active)
22,GGAAAUGGUAAUUUUCAGUTT against Slc25a36,-0.242
23,GGAAGCGUGGAAGUCUACGTT against Kcnj16,0.277
24,GGAAGUAGGAUGAUGUUGGTT against Hmga1,-2.08 (active)
25,CGGAGCAUGAGCCAGAUAUTT against Eipr1,-0.266
26,GGUGUCUUUUUUUACAAGATT against Tnfsf11,0.233
27,CGAUGGUGAUUAUCUAAAATT against Tm4sf4,-0.0694
